In the library only some 3.2% were active in any assay of this set; here they are far more common.
pS6 MEF inh: inhibitors of mTORC1 signaling in Tsc2-/- p53-/- MEF cells. Tsc2-/- p53-/- MEF, phospho-rpS6 immunofluorescence/PI, 24 h. Potency, µM (highest dose often 38.3 µM), inactives show at the highest dose activity change, negative = inhibition, hits mostly inhibitors. 44,000 compounds, 0.78% hits. AID 493208;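 note: plate controls were DMSO for no effect and rapamycin for full effect; nearly all actives have a fitted effect of over 50% in size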
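Read-out: phospho-S6 Alexa-488 intensity over PI intensity per well, scored as % active cells using thresholds from rapamycin (7.5 nM) and DMSO controls. Tsc2-/-, p53-/- MEFs exposed to compound for 24 h; PI cell count recorded as viability.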
PMP22 txn: modulates PMP22 transcription in S16 Schwann cells. S16 Pmp22-F2sN Schwann cells, FLuc/NLuc coincidence luminescence, 24 h. Potency, µM (highest dose often 57.5 µM), without a hit: top-dose activity change, negative = inhibition, most hits filed as inhibitors. 43,000 compounds, 2% hits. AID 1508649; active = clear falling dose curves in both reporters; inconclusive = both reporters move, but less clearly or upward; inactive = either reporter flat; the % is the NLuc reporter signal
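Luminescent read-out of sequential FLuc and NLuc signals from a reporter embedded in the Pmp22 3' UTR of S16 Schwann cells, taken after 24 h compound exposure at 37C; compounds reducing both signals score as inhibitors of expression.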
S16 F2sN tox: S16 Schwann cell cytotoxicity | S16 Pmp22-F2sN Schwann cells viability, CellTiter-Glo, 24 h | Potency, µM (highest dose often 57.5 µM), for inactives: at the highest dose activity change, negative = cytotoxicity, hits mostly cytotoxic | 43,000 compounds, 0.48% hits; note: nearly all actives have a fitted effect of over 65% in size
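S16 Pmp22-F2sN Schwann cells (500-1,000/well) in phenol-red-free DMEM with 10% FBS received 23 nL compound by pin tool for 24 h at 37 °C. Viability was then read as CellTiter-Glo luminescence after 15 min at room temperature.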
p53null 32C kill: selectivity test: cytotoxicity in p53 null cells, permissive temperature; Potency, µM (top dose mostly 46.1 µM), without a hit: at the top dose activity change, negative = cytotoxicity, usual class: cytotoxic; H1299-neo p53 null cells, ATP luminescence, 24 h, 32C; 55,000 compounds, 0.62% hits; AID 903;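 note: 0% = DMSO only and -100% = full killing by 100 µM tamoxifen; nearly all actives have a fitted effect of over 55% in size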
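H1299-neo (p53-null) cells, 600/well, were pre-incubated overnight at 37C, then exposed to compounds at up to 46 uM for 24 hr at 32C. Viability was measured as ATP content by luminescence, and AC50 values came from Hill fits.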
p53null 39C tox: kills p53 null cells at the nonpermissive temperature. Potency, µM (highest dose often 46.1 µM), for the others: top-dose activity, negative = cell killing, usual class: cytotoxic. 55,000 compounds, 0.97% hits. H1299 p53-null (neo) cells, 39C, ATPlite viability, 24 h;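 note: 0% = DMSO only and -100% = full killing by 100 µM tamoxifen; nearly all actives have a fitted effect of over 50% in size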
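ATP-luminescence viability readout (ATPlite, 20 min RT) after 24 hr compound treatment at 39C of H1299-neo or H1299-p53A138V cells; titration up to 46 uM; normalized to DMSO and 100 uM tamoxifen; Hill-fit AC50.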
An asterisk follows results filed as active; u = inconclusive; x = no result shown; [ ] = dose if it differs, or a comment. Unless noted, calls come from the whole dose curve; as a rule, active = well fitted curve in the direction sought with a large enough effect; inconclusive = small, poorly fitted or top-dose-only effect, or another doubt; inactive = no such curve, though single readings can be large; an effect the other way counts as inactive or inconclusive. Unless noted, % is set by controls: 0 for no effect and ±100 for the full control effect; potency is the fitted concentration of half-maximal effect.

SMILES	pS6 MEF inh	PMP22 txn	S16 F2sN tox	p53null 32C kill	p53null 39C tox
CCCCN(CC)CCCNC(=O)c1cc2c(=O)oc3ccc(C)cc3c2s1	-2.0%	u	5.9%	2.6%	9.7%
Cc1nc2c(C(=O)NCCc3ccccc3)c[nH]n2c(=O)c1Cc1ccccc1F	0.1%	-31.1%	-15.8%	15.8µM*	u
Cc1ccc(S(=O)(=O)c2cnc(SCC(=O)Nc3ccc4c(c3)OCCO4)[nH]c2=O)cc1C	1.7%	-38.9%	0.6%	-2.5%	-9.6%
COC(=O)c1cc(C)nc2c1c(=O)nc(SCc1c(C)cc(C)cc1C)n2C1CC1	0.0%	u	u	40.9%	12.6µM*
Cc1oc(-c2cccc(Cl)c2)nc1CN1CCC(C(=O)NC(C)C)CC1	-6.3%	32.3%	5.6%	0.3%	-18.8%
COC(=O)c1ccc(NS(=O)(=O)c2ccc3[nH]c4c(c3c2)CCCCC4)cc1	-5.1%	u	-5.8%	36.0%	15.8µM*
COc1ccc(CNC(=O)CN2C(=O)CCn3nc(-c4ccccc4)cc32)c(OC)c1	5.0%	-19.4%	10.1%	5.6%	3.4%
COc1ccc(-c2noc(CSc3nnc(-c4ccncc4)n3-c3ccc(OC)cc3)n2)cc1	-3.0%	2.4µM*	u	7.0%	10.4%
Clc1ccc(N2CCN(c3ncnc4c3nc3n4CCCC3)CC2)cc1	-5.9%	14.1µM*	u	2.5%	-13.2%
CCOc1ccccc1N(C)C(=O)Cn1nc(Cc2cccnc2)c2ccccc2c1=O	1.1%	-19.2%	18.1%	-0.2%	18.6%
Cc1ccc(S(=O)(=O)C(CNS(=O)(=O)c2ccc(F)c(C)c2)c2cccs2)cc1 (configuration not stated)	-3.9%	u	25.1µM*	9.1%	17.9%
COc1cc(Cl)c(NS(=O)(=O)c2ccc3c(c2)CC(C)N3C(=O)C2CCC2)c(OC)c1 (configuration not stated)	-1.9%	11.9µM*	u	18.9%	-9.3%
Cc1cccc(N2CCN(C(=O)c3cnn(-c4cccc(Cl)c4C)c3C3CCNCC3)CC2)c1C	16.5µM*	u	u	11.1%	-26.8%
O=C(CCS(=O)(=O)c1ccccc1)N(Cc1cccnc1)c1nc2ccc(Cl)cc2s1	0.5%	u	u	1.4%	34.2%
COc1ccc(-c2cc(C(=O)Nc3c(C(=O)c4ccc(Cl)cc4)oc4ccccc34)no2)cc1	-4.4%	-7.5%	u	-2.1%	-6.5%
O=C(c1cc2ccc3cccnc3c2[nH]1)N1CCCCC1	3.7%	-5.7%	-6.9%	2µM*	0.794µM*
CSc1cccc(NC(=O)c2ccc3c(c2)CCCN3S(C)(=O)=O)c1	-3.1%	u	-24.5%	12.6µM*	u
O=C(Nc1ccc2oc(-c3ccc4ccccc4c3)nc2c1)c1cc(Br)ccc1Cl	16.5µM*	u	-4.4%	-3.9%	-15.4%
Cc1nn(C(C)C(=O)NC2CCC(C)CC2)c(=O)c2c1sc1ccccc12 (configuration not stated)	2.07µM*	u	6.9%	u	20µM*
O=C(CSc1nc2ccccc2n1-c1ccccc1)Nc1ncc(Cl)cc1Cl	x	x	x	-1.7%	x
CC(=O)N1CCc2cc(Br)cc(S(=O)(=O)CCC(=O)NCc3ccc(F)cc3)c21	-7.0%	-15.7%	0.2%	-5.8%	10.2%
Cc1nc2c(-c3ccccc3)c(C)[nH]n2c(=O)c1Cc1ccc(Br)cc1	u	9.46µM*	10µM*	x	x
COc1ccccc1Nc1nn2c(=O)c3ccc(C(=O)NCc4ccc(F)cc4)cc3nc2s1	-10.1%	4.59µM*	14.1µM*	-12.1%	3.98µM*
Cc1ccccc1Nc1c(-c2ccc(N3CCOCC3)cc2)nc2ncccn12	4.3%	18.7%	-2.0%	12.6µM*	12.6µM*
Cc1ccc(NC(=O)Cn2nc(Cc3ccncc3)c3ccccc3c2=O)c(Cl)c1	-7.4%	-3.9%	10.5%	-25.4%	3.8%
SMILES	pS6 MEF inh	PMP22 txn	S16 F2sN tox	p53null 32C kill	p53null 39C tox
O=C(Nc1ccccc1)NC1CCS(=O)(=O)C1 (configuration not stated)	x	x	x	7.4%	0.0%
O=C(NCCc1csc(-c2ccc(C(F)(F)F)cc2)n1)c1ccccc1Cl	-26.0%	-16.5%	-3.7%	-7.4%	17.6%
CCCCN(C)CCNC(=O)c1cc(-c2ccc(Cl)s2)nc2ccccc12	u	u	u	8.2%	12.6µM*
CC(C)Oc1ccc(CNC(=O)C2CCN(c3nc4ccccc4nc3C(F)(F)F)CC2)cc1	-1.7%	u	7.94µM*	-1.9%	-5.0%
Cc1ccc2oc(C(=O)Nc3sc4c(c3C(=O)NCc3ccco3)CCC4)cc(=O)c2c1	4.6%	u	-32.4%	3.3%	13.9%
Cc1cc(C)c(S(=O)(=O)N2CCN(Cc3nc4ccc(C)cc4o3)CC2)c(C)c1	31.7%	u	-11.4%	14.6%	3.1%
COc1cc(OC)cc(C(=O)Nc2ccc3nc4c(c(Nc5ccc(OC)c(OC)c5)c3c2)CCCC4)c1	0.0%	u	u	u	u
COc1ccc(-c2nc(SCC(=O)Nc3cccc(C(C)=O)c3)n[nH]2)cc1	-5.1%	9.4%	-3.6%	u	25.1µM*
Cc1c(CNC2CCCCC2)c(C(=O)O)c(C)n1Cc1ccc(F)cc1	-4.5%	-8.2%	0.2%	0.8%	-2.5%
O=C(NCc1cccnc1)C(=O)NCC(c1cccnc1)N1CCN(c2ccccc2F)CC1 (configuration not stated)	-6.8%	-7.2%	1.6%	-2.5%	16.6%
O=C(Nc1ccc(F)cc1)c1csc2c1CCCCC2	u	-18.8%	-14.1%	15.8µM*	u
CCC(C)NC(=O)c1[nH]c2cc(C)ccc2c1Sc1ccc(Cl)cc1 (configuration not stated)	1.4%	-4.7%	16.9%	-9.1%	3.4%
COc1ccc(CNC(=O)c2cc(-c3ccc(OC)cc3)nc3n[nH]c(-c4cccc([N+](=O)[O-])c4)c23)cc1	0.6%	u	3.4%	4.0%	14.3%
Cc1ccc2nc(-c3ccc(NC(=O)C(F)(F)F)cc3)sc2c1	1.0%	-10.7%	11.0%	2µM*	1.26µM*
CCOc1ccc(CNC(=O)CSc2c3c(nc4cc(Cl)ccc24)CCCC3)cc1	-12.1%	u	u	0.3%	-5.1%
Cc1cc(C)c(S(=O)(=O)NCC(c2cccs2)S(=O)(=O)c2ccccc2)c(C)c1 (configuration not stated)	u	u	12.6µM*	31.7%	5.4%
Cc1cccc(NC(=O)c2sc3ncnc(N(C)C4CCCCC4)c3c2C)c1C	-5.9%	u	-20.8%	6.8%	17.4%
COc1ccc(-c2cn3nc(N4CCCC(C(=O)Nc5cccc(OC)c5)C4)sc3n2)cc1 (configuration not stated)	3.8%	u	9.3%	13.7%	7.9%
CCOC(=O)c1noc2ncnc(N3CCN(c4cccc(Cl)c4)CC3)c12	1.4%	u	-3.8%	6.6%	16.2%
